Experimental data from PubChem BioAssay (NCI).
Compounds without any hit were thinned out: in the full panel of roughly 79,000, 15% have a hit. Unmarked numbers belong to inactive results. The source made the active and inactive calls. Cut-off read from the data, not from the text of the source: active = growth inhibition above about 70%; inactive = the rest.

Tests used:
[1] = NCI Yeast Anticancer Drug Screen. Data for the rad50 strain (AID 155);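 note: 0% = growth of vehicle-only cultures of the same strain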; conditions: S. cerevisiae rad50 strain growth inhibition; at 50.0 µM; hits give high values
Method in brief: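 Compounds were tested on a yeast strain with an engineered DNA damage repair alteration; the reported value is growth inhibition normalised to vehicle treatment.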

[2] = NCI Yeast Anticancer Drug Screen. Data for the mec2-1 strain (AID 157); conditions: S. cerevisiae mec2-1 strain, at 50.0 µM, hits give high values
Method in brief: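 Yeast mec2-1 mutant treated with compound. Readout: growth inhibition vs vehicle controls.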

[3] = NCI Yeast Anticancer Drug Screen. Data for the sgs1 mgt1 strain (AID 161);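 note: 0% = growth of cultures given vehicle only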; conditions: S. cerevisiae sgs1 mgt1 strain, at 50.0 µM, hits give high values
Method in brief: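 Mutant yeast exposed to compound; growth scored against vehicle-only wells.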

[4] = NCI Yeast Anticancer Drug Screen. Data for the cln2 rad14 strain (AID 165);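 note: 0% = growth equal to vehicle treated cultures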; conditions: S. cerevisiae cln2 rad14 strain, at 50.0 µM, hits give high values
Method in brief: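 cln2 rad14 yeast strain; compound exposure; growth inhibition read vs vehicle controls.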

[5] = NCI Yeast Anticancer Drug Screen. Data for the bub3 strain (AID 167); conditions: S. cerevisiae bub3 mutant strain, at 50.0 µM, hits give high values
Method in brief: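 Growth of a checkpoint-deficient yeast mutant is measured after compound exposure. Values represent inhibition relative to vehicle.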

[6] = NCI Yeast Anticancer Drug Screen. Data for the mlh1 rad18 strain (AID 175); conditions: S. cerevisiae mlh1 rad18 strain growth inhibition; at 50.0 µM; hits give high values
Method in brief: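 Yeast w/ defined DNA-repair lesions; compound exposure; growth vs vehicle controls → % inhibition.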

SMILES	growth inhibition [1]	growth inhibition [2]	growth inhibition [3]	growth inhibition [4]	growth inhibition [5]	growth inhibition [6]
COc1ccc(OC)c(NCC(=O)Nn2cnc3ccc(S(=O)(=O)Nc4cc(OC)ccc4OC)cc3c2=O)c1	36.9%	12.7%	27.6%	20.9%	50.8%	37.1%
O=C(NC1CCCCC1)/C(=C\c1ccc(/C=C(/NC(=O)c2ccccc2)C(=O)NC2CCCCC2)cc1)NC(=O)c1ccccc1	-9.95%	-26.9%	9.5%	-34.5%	-22.6%	-20.8%
C#CCCC#C	-4.4%	-17.3%	8.4%	6%	-16.1%	-5.8%
O=C(O)c1ccoc1-c1ccccc1	12.7%	-6.05%	10.7%	-26.9%	-7.55%	22.2%
CCn1c(=O)c2ccccc2c2cc([N+](=O)[O-])ccc21	7.65%	18.1%	2.75%	17.1%	12.2%	-2.7%
Cc1cc2oc(C)c(S(=O)(=O)NC(=O)Nc3ccc(Cl)cc3)c(=O)c2c(=O)o1	-2.85%	-0.45%	-2.5%	3.55%	12.2%	-2.8%
CCOc1c(N=Nc2ccccc2C)c(-c2ccccc2)nn1C(N)=S	8.25%	6.85%	5.4%	25.4%	-3.5%	8.25%
CCCCCCCC[N+]1([O-])CC[N+](C)([O-])CC1 (stereo not given)	3.9%	4.1%	-2.25%	-21.5%	-8.3%	2.55%
COc1ccc(/C=N/N2CCN(/N=C/c3ccc(OC)c(OC)c3)CC2)cc1OC	22.9%	0.65%	3.25%	19.1%	-1.75%	1.15%
O=C(Cc1ccccc1)NN1C(=O)/C(=C\c2ccc([N+](=O)[O-])cc2)SC1=Nc1ccccc1	-2.8%	-8.85%	52.1%	15.2%	-18.9%	28.5%
Cc1ccc(C(=O)OC2C3(C)CCC(C3)C2(C)C)cc1 (stereo not given)	15.9%	18.3%	14.3%	-37.2%	10.2%	-0.15%
COc1ccc(C(=O)Nc2ccccc2C#N)cc1	-0.15%	-4.5%	-9.25%	-1.25%	1.55%	-3.8%
CCCCCCNC(C)=O	13.6%	5.7%	11.9%	5.7%	-5.5%	-0.55%
CCCCCCCCCCCCCCCCOc1ccc(S(=O)(=O)NC(C)(C)C)cc1[N+](=O)[O-]	8.7%	-17.4%	7.85%	-1.6%	20.6%	18.9%
O=[N+]([O-])c1cc2c(cc1O)[nH]c1cccc([N+](=O)[O-])c12	-2.25%	-11.4%	-42.5%	21.1%	-15.8%	-22.6%
Oc1c(Br)cc(CN(Cc2cc(Br)c(O)c(Br)c2)C2CCCCC2)cc1Br	-2.75%	-6.5%	-21.3%	-15.7%	-23.1%	5.4%
c1ccc2cc3c(cc2c1)Cn1c-3nc2ccccc21	19.4%	-8.7%	13.2%	6.55%	11.4%	27.8%
O=Cc1cc(N=Nc2ccc(S(=O)(=O)O)cc2)ccc1O	5.8%	-35.5%	-1.45%	14.9%	-17.6%	3.6%
O=NN(Cc1ccccc1)c1ccc(OCc2ccccc2)c(NC(=O)CCC2OCCO2)c1	6.95%	4.25%	30.4%	7.05%	39.9%	9.5%
COc1cc2c(c(OC)c1OC)-c1ccc(SCC3CCC4CC3C4(C)C)c(=O)cc1C(NC(C)=O)CC2 (stereo not given)	97.5% (active)	97.3% (active)	98% (active)	96.2% (active)	95.9% (active)	96.9% (active)

SMILES	growth inhibition [1]	growth inhibition [2]	growth inhibition [3]	growth inhibition [4]	growth inhibition [5]	growth inhibition [6]
O=C1c2ccccc2-c2ccc3c4ccc5c6c(ccc(c7ccc1c2c73)c64)C(=O)c1ccccc1-5	53.2%	23.4%	36.8%	30.6%	15.2%	37.5%
COc1cccc(C2SCC(=O)N2c2nncs2)c1OC (stereo not given)	-34.8%	6%	9.95%	8.3%	2.6%	-9%
CSc1cc(Cl)c(C)cc1S(=O)(=O)NC(=O)NNc1ccccn1	-4.3%	-1.6%	8.15%	-2.05%	-1.5%	21%
CC(=O)Nc1cccc2c(OC(C)=O)cccc12	15.1%	-20.9%	-19.7%	-50%	7.6%	-4.1%
COc1ccc2nc(NC(=O)C(=O)C(C#N)c3ccc(Cl)c(Cl)c3)sc2c1 (stereo not given)	36.2%	5.4%	19.1%	33.9%	-2.2%	36.4%
O=C(NC1CCCCC1)C(c1ccccc1)c1ccccc1	8.85%	-3.3%	0.4%	-18.7%	1.85%	-10.9%
COc1ccc(NC(=O)CC(=O)N2N=C(N(CCC#N)c3ccc(Cl)cc3)CC2c2ccccc2)cc1 (stereo not given)	16.5%	-17%	-1.55%	7.5%	2.05%	-6.05%
O=C(Nc1ccc(Cl)cc1[N+](=O)[O-])Oc1ccc(-c2ccccc2)cc1	23.4%	58.5%	48.1%	8.3%	78.8% (active)	66%
S=C1NC(/C=C/c2ccccc2)Nc2ccccc21 (stereo not given)	62.2%	79.1% (active)	73% (active)	81.8% (active)	27.6%	88.2% (active)
O=C(O)C1(c2ccccc2)CC1	8.5%	-7%	13.1%	2.45%	15.9%	7.85%
CN1CN(c2ccccc2)C2(CCN(c3nc4ccccc4s3)CC2)C1=O	-29.7%	-6.1%	-22.8%	-18.4%	3.2%	-17.1%
C/C(=C\c1ccccc1)C(=O)C1C(c2ccccc2)CC(=O)C(C)C1c1ccccc1 (stereo not given)	-3.65%	-11.7%	-27.3%	-36.5%	-0.5%	2.35%
[CH3][Ge]([Cl])([c]1ccccc1)[c]1cccc2ccccc12 (stereo not given)	25.2%	12.4%	10.8%	10.2%	-0.15%	7.5%
COc1ccc(/C=C/C(=O)c2ccc3c(c2)OCO3)cc1OC	-15.6%	-14.8%	-45.1%	-6.65%	-33.7%	-23.5%
Cn1c2ccccc2c(=S)c2c(O)cc3c(c21)C=CC(C)(C)O3	28.8%	6.3%	-0.7%	22.9%	9.85%	21.6%
COc1ccc(-c2c(C#N)c(-c3ccccc3)n(NS(=O)(=O)c3ccccc3)c(=O)c2C#N)cc1	-0.05%	40.7%	30.4%	8.45%	32.6%	42.1%
CC(C)(C)S(=O)(=O)C[N+]1(C)CCOCC1	37.1%	11.6%	-1.6%	-2%	-3.25%	5.35%
CCOC(C)OCCCI (stereo not given)	-25.8%	-21.3%	3.5%	-9.7%	-13.3%	13.2%
O=c1cc2c(n[nH]1)CCCC2	8.85%	4.55%	2.55%	16.9%	-0.75%	11.4%
Cc1cc2c(cc1Cl)SC(NNc1cnc3ccccc3n1)=NS2(=O)=O	23.3%	21.6%	35.7%	20.2%	19.1%	4.8%
